The source made the active and inactive calls. Entries that show only a call come without a potency. The call rests on the fitted dose curve.

The text below walks through data of PubChem BioAssay (Tox21).

This test in a line: G protein-coupled receptor (GPCR) small molecule agonists, calcium flux assay: HEK293 wild type cell line counter screen (AID 1920065). Conditions: HEK293 WT calcium flux, fluorescence, agonist mode; series mostly up to 57.6 µM. An excerpt:
U.S. Tox21 Program National Center for Advancing Translational Sciences [NCATS] Division of Preclinical Innovation [DPI] U.S. Environmental Protection Agency [EPA] National Institutes of Environmental Health Sciences [NIEHS] National Toxicology Program [NTP] U.S. Food and Drug Administration [FDA] Assay overview: The increased intracellular calcium release that occurred upon G protein-coupled receptor (GPCR) activation led to the frequent use of calcium flux assays to detect GPCR activation. For the purpose of studying and screening compounds that may activate GPCR, receptor-overexpressing models were typically generated using Hek293 wild-type (WT) cells. In order to eliminate the compounds that may have induced calcium release for non-specific activation, a counter-assay utilizing calcium flux on Hek293 WT cells was performed. The data were formulated in order to serve as a control for any calcium flux detection utilizing Hek293 cells with either GPCR overexpression or gene modification. The procurement of Hek293 WT cells from ATCC. Fluorescence intensity can be utilized to determine the activation of the compound in a calcium flux assay. As a counter control, this cell line was utilized to screen the Tox21 10K compound library.
Assay Protocol Summary: Hek293 cells were dispensed at 1500cells/4uL/well in 1536-well black wall/clear bottom plates using a multidrop dispenser. After the assay plates were incubated at a 37 C/5% CO2 incubator for 18 hours, 4 uL of Calcium Dye Solution was added to each well. The plates were incubated at 37 C for 1 hour. For agonist mode, 23 nL of compounds dissolved in DMSO, positive control (ATP) or DMSO only was transferred to the assay plate by a pin tool station. The fluorescence intensity in the plates was measured using FDSS 7000EX kinetic plate reader with a filter set of Ex/Em=480/540 for 3 min at 1 sec intervals. Each test compound was measured at 15 concentrations and in triplicates.
As to `O=C(OCc1ccccc1)c1ccccc1O`, the Potency entry was “inactive”.

As for `Cc1cccc(C(=O)O)c1`, the Potency result is “inactive”.

As for `NNC(=O)c1ccncc1`, the Potency result is “inactive”.

`O=C(c1ccccc1)C(O)c1ccccc1` (stereo not given): the Potency entry was “inactive”.

With `CC(=O)c1ccccn1`, the Potency result was “inactive”.

`Cc1ccc(C(=O)O)o1`: the Potency result is “inactive”.

Turning to `CCCCC(CC)COC(=O)c1ccc(N(C)C)cc1` (stereo not given), the Potency result was “inactive”.

Regarding `COC(=O)CC(=O)OC`, the Potency entry is “inactive”.

Turning to `Brc1nc2ccccc2s1`, the Potency result is “inactive”.

Turning to `Cc1ccc(C)c(S(=O)(=O)O)c1`, the Potency entry was “inactive”.

Consider `Cc1cccc2n[nH]nc12`, for which the Potency result is “inactive”.

As to `OCCc1ccccc1`, the Potency result is “inactive”.

Turning to `OC[C@@H](O)[C@@H](O)[C@H](O)[C@@H](O)CO`, the Potency result was “inactive”.

In the case of `O=C1CCCC1`, the Potency entry is “inactive”.

`Cc1cc(=O)oc2cc(O)ccc12`: the Potency entry was “inactive”.

For `NC(=NCCCCCCN=C(N)/N=C(\N)Nc1ccc(Cl)cc1)/N=C(\N)Nc1ccc(Cl)cc1`, the Potency entry is “inactive”.

Regarding `CCCC(C)=O`, the Potency entry is “inactive”.

Regarding `COCN(COC)c1nc(N(COC)COC)nc(N(COC)COC)n1`, the Potency entry is “inactive”.

Regarding `Cc1ccccc1Cl`, the Potency entry was “inactive”.

Regarding `Cc1ccc(C)c(OCCCC(C)(C)C(=O)O)c1`, the Potency result was “inactive”.

Take `CC1=C(C)S(=O)(=O)CCS1(=O)=O`: the Potency result is “inactive”.

As to `O=C(O)CCCCC1CCSS1` (stereo not given), the Potency result is “inactive”.

With `CCCc1cc(=O)[nH]c(=S)[nH]1`, the Potency result was “inactive”.

As to `O=C(O)c1cccc(C(=O)O)c1`, the Potency entry was “inactive”.

`CC(CCC(=O)O)(c1ccc(O)cc1)c1ccc(O)cc1`: the Potency entry is “inactive”.

Take `Cc1cc(Cc2ccc(N)c(C)c2)ccc1N`: the Potency entry was “inactive”.

As to `O=C(O)CS`, the Potency entry is “inactive”.

With `CC1(C)O[C@@H]2C[C@H]3[C@@H]4C[C@H](F)C5=CC(=O)CC[C@]5(C)[C@H]4[C@@H](O)C[C@]3(C)[C@]2(C(=O)CO)O1`, the Potency entry was “inactive”.

`C=C(C)OC(C)=O`: the Potency result is “inactive”.

On to `CCCCCCCCCCCCS`, for which the Potency entry is “inactive”.

For the compound `CCCCCCCCCCCCCO`, the Potency entry was “inactive”.

On to `C#C[C@]1(O)CC[C@H]2[C@@H]3CCc4cc(OC)ccc4[C@H]3CC[C@@]21C`, for which the Potency result was “inactive”.

Regarding `CCCCCCCC(=O)OC`, the Potency result is “inactive”.

As for `C/C=C/C=C/C(=O)O`, the Potency entry was “inactive”.

In the case of `NC=O`, the Potency result was “inactive”.

Consider `CC[Si](OC(C)=O)(OC(C)=O)OC(C)=O`, for which the Potency entry is “inactive”.

For `Cc1cccc(C)c1O`, the Potency entry is “inactive”.

`O=C1c2c(O)cccc2Cc2cccc(O)c21`: the Potency result was “inactive”.

As for `CC1CCC2CC1C2(C)C` (stereo not given), the Potency entry is “inactive”.

As for `CCCCOC(=O)CCCCCCCCC(=O)OCCCC`, the Potency entry was “inactive”.
